# Test results reported in the supplement of paper PMC8728848.
# The sample as a whole holds a higher share of the strongest signals than the screen did.
# B1: LBL-152 (Laetiporus bicolor), B0D650 (protein)
# chain: MSNEYNPPLGIAFRLCGLASDRVLFSRVSPSPEVFHHPKSEVYPDQWFVAIPGSGQNAGCYAIKSKNTGKVLFSRMSPDPRVGHIDGDGKYPDNWFKFEAGSGKYAGYFRLRAVASDTVLVSRTSTGTDTQVINYPATSAKYDDQYFTILFDHHHHHH
# Tests used:
# Test in all cases: glycan array binding signal (z-score within array); higher = stronger binding
# Settings in all cases: glycan notation: IUPAC condensed, linker removed
# Fuc(a1-2)Gal = biological target: Fuc(a1-2)Gal
# Method in brief: (§1)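 Negative Z-scores can be read as non-binding. The Z-score is calculated within each array and then averaged across arrays of one protein sequence at different concentrations or buffers and across linkers. Arrays, 3228 in all, were curated from the Consortium for Functional Glycomics database and kept only where the protein sequence was available.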
# [1] = biological target: Fuc(a1-2)Gal(b1-3)GalNAc(b1-3)Gal
# Method in brief: as §1
# [2] = biological target: Fuc(a1-2)Gal(b1-4)[Fuc(a1-3)]GlcNAc
# Method in brief: as §1
# [3] = biological target: Fuc(a1-2)Gal(b1-4)[Fuc(a1-3)]GlcNAc(b1-2)Man(a1-3)[Fuc(a1-2)Gal(b1-4)[Fuc(a1-3)]GlcNAc(b1-2)Man(a1-6)]Man(b1-4)GlcNAc(b1-4)[Fuc(a1-6)]GlcNAc
# Method in brief: as §1
# Fuc(a1-2)[Gal(a1-3)]Gal = biological target: Fuc(a1-2)[Gal(a1-3)]Gal
# Method in brief: as §1
# [4] = biological target: Fuc(a1-2)[Gal(a1-3)]Gal(b1-3)GlcNAc(b1-6)GalNAc
# Method in brief: as §1
# [5] = biological target: Fuc(a1-2)[Gal(a1-3)]Gal(b1-4)GlcNAc(b1-2)Man
# Method in brief: as §1
# [6] = biological target: Fuc(a1-2)[GalNAc(a1-3)]Gal
# Method in brief: as §1
# [7] = biological target: Fuc(a1-2)[GalNAc(a1-3)]Gal(b1-4)Glc
# Method in brief: as §1
# [8] = biological target: Fuc(a1-2)[GalNAc(a1-3)]Gal(b1-4)GlcNAc
# Method in brief: as §1
# [9] = biological target: Fuc(a1-2)[GalNAc(a1-3)]Gal(b1-4)GlcNAc(b1-2)Man(a1-3)[Fuc(a1-2)[GalNAc(a1-3)]Gal(b1-4)GlcNAc(b1-2)Man(a1-6)]Man(b1-4)GlcNAc(b1-4)[Fuc(a1-6)]GlcNAc
# Method in brief: as §1
# [10] = biological target: Fuc(a1-2)[GalNAc(a1-3)]Gal(b1-4)GlcNAc(b1-3)GalNAc
# Method in brief: as §1
# [11] = biological target: Fuc(a1-3)[Gal(b1-4)]Glc6S
# Method in brief: as §1
# [12] = biological target: Fuc(a1-3)[GalNAc(b1-4)]GlcNAc
# Method in brief: as §1
# Fuc(a1-4)GlcNAc = biological target: Fuc(a1-4)GlcNAc
# Method in brief: as §1
# [13] = biological target: Gal(a1-3)Gal(b1-3)GlcNAc(b1-3)GalNAc
# Method in brief: as §1
# [14] = biological target: Gal(a1-3)Gal(b1-4)GlcNAc(b1-6)GalNAc
# Method in brief: as §1
# [15] = biological target: Gal(a1-4)Gal(b1-4)GlcNAc(b1-2)Man(a1-3)[Gal(a1-4)Gal(b1-4)GlcNAc(b1-2)Man(a1-6)]Man(b1-4)GlcNAc(b1-4)GlcNAc
# Method in brief: as §1
# Gal(b1-3)Gal(b1-4)GlcNAc = biological target: Gal(b1-3)Gal(b1-4)GlcNAc
# Method in brief: as §1
# [16] = biological target: Gal(b1-3)GlcNAc(b1-2)Man(a1-3)[Gal(b1-3)GlcNAc(b1-2)Man(a1-6)]Man(b1-4)GlcNAc(b1-4)GlcNAc
# Method in brief: as §1
# [17] = biological target: Gal(b1-3)GlcNAc(b1-3)Gal(b1-4)GlcNAc(b1-2)Man(a1-3)[Gal(b1-3)GlcNAc(b1-3)Gal(b1-4)GlcNAc(b1-2)Man(a1-6)]Man(b1-4)GlcNAc(b1-4)GlcNAc
# Method in brief: as §1
# [18] = biological target: Gal(b1-3)[Fuc(a1-4)]GlcNAc(b1-2)Man
# Method in brief: as §1
# [19] = biological target: Gal(b1-3)[Fuc(a1-4)]GlcNAc(b1-3)Gal(b1-3)[Fuc(a1-4)]GlcNAc
# Method in brief: as §1
# [20] = biological target: Gal(b1-3)[Neu5Ac(b2-6)]GalNAc
# Method in brief: as §1
# Gal(b1-4)Glc = biological target: Gal(b1-4)Glc
# Method in brief: as §1
# Gal(b1-4)GlcNAc(b1-2)Man = biological target: Gal(b1-4)GlcNAc(b1-2)Man
# Method in brief: as §1
# [21] = biological target: Gal(b1-4)GlcNAc(b1-2)Man(a1-6)Man(b1-4)GlcNAc(b1-4)GlcNAc
# Method in brief: as §1
# [22] = biological target: Gal(b1-4)GlcNAc(b1-3)Gal(b1-4)GlcNAc(b1-3)Gal(b1-4)GlcNAc(b1-2)Man(a1-3)[Gal(b1-4)GlcNAc(b1-3)Gal(b1-4)GlcNAc(b1-3)Gal(b1-4)GlcNAc(b1-2)Man(a1-6)]Man(b1-4)GlcNAc(b1-4)[Fuc(a1-6)]GlcNAc
# Method in brief: as §1
# [23] = biological target: Gal(b1-4)GlcNAc(b1-3)Gal(b1-4)GlcNAc(b1-3)Gal(b1-4)GlcNAc(b1-2)[Gal(b1-4)GlcNAc(b1-3)Gal(b1-4)GlcNAc(b1-3)Gal(b1-4)GlcNAc(b1-6)]Man(a1-6)[Gal(b1-4)GlcNAc(b1-3)Gal(b1-4)GlcNAc(b1-3)Gal(b1-4)GlcNAc(b1-2)Man(a1-3)]Man(b1-4)GlcNAc(b1-4)[Fuc(a1-6)]GlcNAc
# Method in brief: as §1
binder,measurement,setting,value
B1,glycan array binding signal (z-score),Fuc(a1-2)Gal,-0.151
same,glycan array binding signal (z-score),[1],-0.162
same,glycan array binding signal (z-score),[2],-0.157
same,glycan array binding signal (z-score),[3],-0.147
same,glycan array binding signal (z-score),Fuc(a1-2)[Gal(a1-3)]Gal,-0.145
same,glycan array binding signal (z-score),[4],-0.156
same,glycan array binding signal (z-score),[5],-0.153
same,glycan array binding signal (z-score),[6],-0.151
same,glycan array binding signal (z-score),[7],-0.157
same,glycan array binding signal (z-score),[8],-0.156
same,glycan array binding signal (z-score),[9],-0.156
same,glycan array binding signal (z-score),[10],-0.155
same,glycan array binding signal (z-score),[11],-0.156
same,glycan array binding signal (z-score),[12],-0.141
same,glycan array binding signal (z-score),Fuc(a1-4)GlcNAc,-0.151
same,glycan array binding signal (z-score),[13],-0.158
same,glycan array binding signal (z-score),[14],-0.162
same,glycan array binding signal (z-score),[15],-0.132
same,glycan array binding signal (z-score),Gal(b1-3)Gal(b1-4)GlcNAc,-0.158
same,glycan array binding signal (z-score),[16],-0.154
same,glycan array binding signal (z-score),[17],-0.136
same,glycan array binding signal (z-score),[18],-0.159
same,glycan array binding signal (z-score),[19],-0.16
same,glycan array binding signal (z-score),[20],-0.154
same,glycan array binding signal (z-score),Gal(b1-4)Glc,-0.156
same,glycan array binding signal (z-score),Gal(b1-4)GlcNAc(b1-2)Man,-0.148
same,glycan array binding signal (z-score),[21],-0.156
same,glycan array binding signal (z-score),[22],5.46
same,glycan array binding signal (z-score),[23],4.41
